Screens: PubChem, National Center for Advancing Translational Sciences (NCATS)
Only some compounds are listed: those with a hit (about 12% of all), similar ones and a draw of the others.
BAZ2B block: BAZ2B (human) inhibition; Q9UIF8; AlphaScreen BAZ2B-H3K14Ac peptide displacement; Potency, µM (doses to about 114 µM), without a hit: at the top dose activity change, negative = inhibition, actives largely listed as inhibitors; hit rate 4.4% among 360,000; AID 504333; also: potency is read from the fitted curve at half-maximal effect; % is scaled to controls: 0 for no effect and ±100 for the full control effect; nearly all actives have a fitted effect of over 60% in size
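Complex of BAZ2B and biotin-H3K14Ac (50 nM apiece) forms over 30 min at RT, then faces library compounds up to 110 uM for another 30 min; AlphaScreen beads added, 20 min dark incubation, luminescence read.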
JMJD2A Tudor inh: JMJD2A Tudor domain (human) inhibition | AlphaScreen JMJD2A-Tudor / H3K4me3 peptide binding | Potency, µM (highest dose often 114 µM), without a hit: at the highest dose activity change, negative = inhibition, usual class: inhibitors | hit rate 4.4% among 390,000; also: potency is read from the fitted curve at half-maximal effect; % is scaled to controls: 0 for no effect and ±100 for the full control effect; nearly all actives have a fitted effect of over 50% in size
PI5P4Ka inh: inhibitors of human PI5P4K alpha. P48426. hit rate 1.2% among 330,000. max response, %. PI5P4Kalpha enzyme, ADP-Glo luminescence, 60 min; hits give low values. AID 652105; active = max response of -50% or lower; inconclusive = between -30% and -50%; inactive = -30% or higher; also: value at the top dose of about 77 µM; % is scaled to controls: 0 for no effect and ±100 for the full control effect
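Single end-point luminescence (ADP-Glo) quantified ADP from PI5P4Kalpha turnover; ATP 5 microM final, 1 h at RT, 0.1% CHAPS and 0.28 mM EGTA in HEPES pH 7.4.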
G9a block: inhibitors of human histone lysine methyltransferase G9a; Q96KQ7; G9a H3K9 monomethylation, AlphaScreen, 2 h; Potency, µM (doses to about 102 µM), for inactives: at the top dose activity, negative = inhibition, hits mostly inhibitors; hit rate 8.8% among 350,000; AID 504332; also: potency is read from the fitted curve at half-maximal effect; % is scaled to controls: 0 for no effect and ±100 for the full control effect; nearly all actives have a fitted effect of over 75% in size
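Using a bead-based AlphaScreen, monomethylated H3K9 product from 2 h room-temperature reactions (G9a 20 nM, peptide 500 nM, SAM 20 uM) was detected with 0.5 ug/mL rabbit anti-H3K9me1 antibody.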
PLK1 PBD block: blocks phosphopeptide binding to human PLK1 polo-box domain; P53350; Plk1 PBD binding of FITC phosphopeptide, fluorescence polarization; Potency, µM, for inactives: max response, negative = inhibition, actives largely listed as inhibitors; hit rate 2.8% among 360,000; AID 720504; also: potency is read from the fitted curve at half-maximal effect; series mostly up to about 57 µM; % is scaled to controls: 0 for no effect and ±100 for the full control effect; nearly all actives have a fitted effect of over 65% in size
HP1b binding inh: blocks HP1-beta chromodomain binding to methylated histone tails | P83916 | hit rate 0.56% among 390,000 | AID 540317 | Potency, µM (highest dose often 114 µM), inactives show at the top dose activity change, negative = inhibition, usual class: inhibitors | AlphaScreen HP1-beta / biotin-H3K9me3 peptide binding; also: potency is read from the fitted curve at half-maximal effect; nearly all actives have a fitted effect of over 70% in size
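Compound inhibition of the preformed complex between 50 nM HP1-beta and 50 nM biotinylated H3K9me3 peptide was read by AlphaScreen. Buffer was PBS pH 7.4 with 0.01% Tween-20. Incubations ran 30 min at room temperature, with 10 ug/mL donor/acceptor beads.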
TbPYK confirm: Trypanosoma brucei pyruvate kinase inhibition, cherry-pick confirmation | recombinant TbPYK, Kinase-Glo ATP luminescence | Potency, µM (highest dose often 76.9 µM), inactives show top-dose activity change, negative = inhibition, usual class: inhibitors | shares compounds with PLK1 PBD block | hit rate 67% among 890 | AID 720569; also: potency is read from the fitted curve at half-maximal effect; % is scaled to controls: 0 for no effect and ±100 for the full control effect; nearly all actives have a fitted effect of over 70% in size
TbPYK ADP-Glo: inhibits T. brucei pyruvate kinase in orthogonal ADP-Glo assay. Potency, µM (highest dose often 76.9 µM), without a hit: at the top dose activity change, negative = inhibition, usual class: inhibitors. AID 720584. hit rate 62% among 890. shares compounds with PLK1 PBD block. recombinant TbPYK, ADP-Glo luminescence, 60 min; also: potency is read from the fitted curve at half-maximal effect; % is scaled to controls: 0 for no effect and ±100 for the full control effect; nearly all actives have a fitted effect of over 75% in size
* hit, by the source's call; ? = inconclusive; . = not tested or not shown; [ ] = remark or other dose. Unless noted, calls follow the shape of the dose curve; as a rule, active = well fitted curve in the direction sought with a large enough effect; inconclusive = small, poorly fitted or top-dose-only effect, or another doubt; inactive = no such curve, though single readings can be large; an effect the other way counts as inactive or inconclusive.

SMILES	BAZ2B block	JMJD2A Tudor inh	PI5P4Ka inh	G9a block	PLK1 PBD block	HP1b binding inh	TbPYK confirm	TbPYK ADP-Glo
CC(C)(O)C1Cc2cc(/C=C/C(=O)O)c(O)cc2O1 (stereo not drawn)	20µM*	4µM*	-66*	2µM*	3µM*	?	13µM*	14µM*
CCOc1ccc(C(=O)c2oc3ccccc3c2NC(=O)c2cc(-c3ccc(C)cc3)on2)cc1	-11%	14%	.	0%[59 µM]	.	45%	.	.
Cc1ccccc1N1C(=O)CC(Sc2nnc(-c3ccccc3)o2)C1=O (stereo not drawn)	-5%	-6%	-11	7.9µM*	0%	-2%	14µM*	18µM*
O=C1COc2ccc(C(=O)CSc3nnc(-c4cccs4)n3Cc3ccccc3)cc2N1	-8%	-15%	-1	?	-10%	28%	.	.
O=C(COc1ccccc1)Nc1ccccc1F	1%	1%	-7	-4%[0.501 µM]	-11%	71%	.	.
O=C(NCCCn1ccnc1)c1ccc(-c2ccccc2)cc1	?	-17%	-16	15%	5%	24%	.	.
Cc1sc(NC(=O)C2CCCCC2C(=O)O)c(C(N)=O)c1-c1ccc(C(C)C)cc1 (stereo not drawn)	-37%	-26%	-15	34%[59 µM]	-21%	3%	.	.
O=C1c2cccc3cccc(c23)C(=O)C1(O)O	.	45µM*	?	.	?	-24%	6.3µM*	5µM*
O=C(c1cccc(S(=O)(=O)N2CCc3ccccc3C2)c1)N1CCN(c2ccc(O)cc2)CC1	?	?	-13	2.5µM*	-3%	?	5µM*	14µM*
Cc1ccc(N(CC(=O)N2CCN(c3ccc(Cl)cc3)CC2)S(=O)(=O)c2c(C)noc2C)cc1	.	?	.	-50%[59 µM]	.	11%	.	.
O=C(O)c1ccc2c(c1)C(=O)/C(=C/c1ccccc1)C2=O	50µM*	?	-56*	13µM*	2.4µM*	45µM*	16µM*	35µM*
Cc1ccc([C@@H]2[C@@H]3C(=O)N(C)C(=O)[C@@H]3[C@]3(C)C(=O)N(Cc4ccccc4)CC(=O)N23)o1	18%	-7%	3	.	-25%	64%	.	.
C/C(=N\O)c1ccc2[nH]ccc2c1	0%	-14%	1	-7%	-3%	10%	.	.
Cc1ccc2sc(NNC(=O)C3COc4ccccc4O3)nc2c1C (stereo not drawn)	?	?	1	32µM*	-6%	-8%	?	?
O=C1C=CC(=O)N1c1ccc(OC(F)F)cc1	?	16µM*	?	1.4µM*	3.4µM*	20µM*	-13%	-8%
CCN1C(=O)/C(=C/C=C2/Sc3ccc4ccccc4c3N2CCO)SC1=S	?	-17%	-1	-9%[59 µM]	-9%	5%	16µM*	?
Cn1ncc(Br)c1C(=O)NC1CCCCCC1	-1%	-4%	2	8%	-5%	33%	.	.
CCc1ccc(NCc2cc3cc4c(cc3n(CC(=O)Nc3ccccc3C)c2=O)OCCO4)cc1	-15%	-27%	.	?	.	3%	.	.
Cc1ccc(NS(=O)(=O)c2ccc(Cl)cc2)cc1C	.	-4%	.	.	.	.	.	.
COc1ccc(OC)c(C2CC(=O)N3CN(c4ccccc4F)CSC3=C2C#N)c1 (stereo not drawn)	22µM*	22µM*	-94*	2.2µM*	?	14µM*	5µM*	10µM*
O=C(Nc1cc(F)ccc1F)N1CCC(CN2CCOCC2)CC1	3%	6%	.	6%[59 µM]	.	37%	.	.
